Results: PubChem BioAssay (EPA / NIEHS)
Results filed as inconclusive are left out. Activity calls are given as the source filed them. How the source made its calls, unless noted: active means hit-call score of the fitted dose curve at least 0.9, where 1 is the maximum; inactive means score below 0.9.

Experiments:
[1] = target: Myc proto-oncogene protein (Homo sapiens) (UniProt P01106); assay: ATG_Myc_CIS: Attagene CIS-FACTORIAL HepG2 Assay for human Myelocytomatosis (Myc) Proto-Oncogene Transcription Factor (AID 2282990); details: HepG2, Attagene cis-reporter transcription factor activity; actives raise or lower the signal
How it was run: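 After 24 h chemical treatment of HepG2 cells carrying multiplexed cis-regulated reporter constructs, reporter transcripts quantified by RT-PCR and capillary electrophoresis of fluorescent fragments. Gain or loss fitted against DMSO baseline.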

[2] = ATG_NF_kB_CIS: Attagene CIS-FACTORIAL HepG2 Assay for human Nuclear Factor Kappa B (NF-kB) (AID 2282991); details: HepG2 Attagene cis-factorial NF-kB reporter mRNA; actives raise or lower the signal
How it was run: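 HepG2 cells transfected with cis-promoter-driven reporter units, so endogenous transcription factor activity is measured. Reporter mRNA quantified 24 h after dosing by RT-PCR and capillary electrophoresis, with bidirectional fitting against DMSO.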

[3] = ATG_NRF2_ARE_CIS: Attagene CIS-FACTORIAL HepG2 Assay for human Nuclear Factor Erythroid 2 Related Factor 2 (NFR2) response to Antioxidant Response Elements (ARE) (AID 2282992); details: HepG2 Attagene ARE/NRF2 reporter, transcription factor activity; actives raise or lower the signal;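 on AC50: reporter mRNA level measured by RT-PCR and capillary electrophoresis fluorescence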
How it was run: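 HepG2 cells transiently transfected with multiplexed cis-regulated reporter transcription units measure endogenous transcription factor activity. Reporter mRNA at 24 h is quantified by RT-PCR, fluorescent labelling and capillary electrophoresis, with bidirectional fitting relative to DMSO.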

[4] = ATG_Oct_MLP_CIS: Attagene CIS-FACTORIAL HepG2 Assay for human Octamer-Binding Transcription Factor (Oct) (AID 2282993); details: HepG2 Attagene cis-factorial Oct reporter, mRNA; actives raise or lower the signal
How it was run: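 HepG2 cells transiently transfected with cis-element-driven reporter transcription units (endogenous TF activity); 24 h compound exposure. Reporter mRNA quantified by RT-PCR, 6-FAM labelling, HpaI digestion and capillary electrophoresis; bidirectional fit versus DMSO baseline.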

[5] = BSK_3C_TissueFactor: BioMAP Diversity Plus: 3C Assay for Tissue Factor Biomarker Activity (AID 2282997); details: BioMAP 3C HUVEC, tissue factor biomarker readout; actives raise or lower the signal
How it was run: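 Values derive from bidirectional curve fitting against DMSO of Tissue Factor ELISA signals, taken 24 h after dosing primary human umbilical vein endothelial cells.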

[6] = BSK_3C_uPAR: BioMAP Diversity Plus: 3C Assay for Urokinase-type plasminogen activator receptor (uPAR) Biomarker Activity (AID 2282998); details: BioMAP 3C HUVEC, uPAR biomarker ELISA; actives raise or lower the signal
How it was run: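 Primary human umbilical vein endothelial cells, 3C system; surface uPAR measured by ELISA 24 h after dosing. Cytotoxicity via SRB total protein in parallel cultures; bidirectional fit against DMSO.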

[7] = BSK_4H_Eotaxin3: BioMAP Diversity Plus: 4H Assay for Eotaxin 3 Biomarker Activity (AID 2283000); details: primary human endothelial cells (HUVEC); actives raise or lower the signal
How it was run: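 Endothelial primary cells (human umbilical vein) exposed to compound for 24 h. ELISA detection of Eotaxin-3.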

[8] = target: human Peroxisome Proliferator-activated Receptor alpha (PPARa), PPARA (gene 5465) (UniProt Q07869); assay: ATG_PPARa_TRANS: Attagene TRANS-FACTORIAL HepG2 Assay for human Peroxisome Proliferator-activated Receptor alpha (PPARa) (AID 2283001; active means hit-call score of the fitted dose curve at least 0.9, where 1 is the maximum;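 on AC50: potency for gain of reporter signal over DMSO so agonist or activator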)
How it was run: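 Read-out is fluorescence of reporter cDNA fragments resolved by capillary electrophoresis after RT-PCR. Human HepG2 liver cells carried transfected PPARa-Gal4 chimera and GAL4-UAS reporter units, treated 24 h; activity scored as increase over DMSO.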

[9] = target: human Peroxisome Proliferator-activated Receptor delta (PPARd), PPARD (gene 5467) (UniProt Q03181); assay: ATG_PPARd_TRANS: Attagene TRANS-FACTORIAL HepG2 Assay for human Peroxisome Proliferator-activated Receptor delta (PPARd) (AID 2283002; active means hit-call score of the fitted dose curve at least 0.9, where 1 is the maximum)
How it was run: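 Read-out is induced reporter mRNA, quantified by RT-PCR with fluorescent labelling and capillary electrophoresis after 24 h dosing. Cells are HepG2 transiently carrying multiple GAL4-UAS reporter units driven by exogenous NR-GAL4 chimeras; DMSO serves as baseline.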

[10] = read-out: Intercellular Adhesion Molecule 1 (ICAM1), ICAM1 (gene 3383); assay: BSK_3C_ICAM1: BioMAP Diversity Plus: 3C Assay for Intercellular Adhesion Molecule 1 (ICAM1) Biomarker Activity (AID 2283003); details: primary human endothelial cells (HUVEC); actives raise or lower the signal
How it was run: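 HUVEC primary cells stimulated under 3C conditions; ICAM1 measured by ELISA 24 h after compound dosing. Curves fitted bidirectionally against the DMSO baseline. Overt cytotoxicity checked by SRB staining of parallel cultures.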

[11] = BSK_3C_Proliferation: Cell Proliferation Assessment in the BioMAP Diversity Plus: 3C Assay (AID 2283006); details: primary human endothelial cells (HUVEC);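 on AC50: potency may reflect either rise or fall in cell number versus DMSO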
How it was run: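 Subconfluent HUVEC (3C system) cultured with chemical; relative cell number read at 48 h by sulforhodamine B total-protein staining (0.1% SRB after 10% TCA fixation, 560 nm). Bidirectional fit relative to DMSO.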

[12] = target: human Retinoic Acid Receptor gamma (RARg), RARG (gene 5916) (UniProt P13631); assay: ATG_RARg_TRANS: Attagene TRANS-FACTORIAL HepG2 Assay for human Retinoic Acid Receptor gamma (RARg) (AID 2283009; active means hit-call score of the fitted dose curve at least 0.9, where 1 is the maximum)
How it was run: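 HepG2 transiently transfected with GAL4-UAS reporter units and chimeric NR-Gal4 constructs; 24 h compound exposure. Reporter mRNA quantified by RT-PCR, FAM labeling, HpaI digestion and capillary electrophoresis; gain-of-signal versus DMSO.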

[13] = target: Cellular tumor antigen p53 (Homo sapiens) (UniProt P04637); assay: ATG_p53_CIS: Attagene CIS-FACTORIAL HepG2 Assay for human p53 Transcription Factor (AID 2282994); details: HepG2 p53 cis-element reporter, Attagene mRNA; actives raise or lower the signal
How it was run: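 HepG2 cells transiently transfected with multiplexed cis-regulated reporter transcription units read endogenous TF activity. After 24 h compound exposure, reporter mRNA was quantified by RT-PCR, fluorescent labelling, HpaI digestion and capillary electrophoresis; bidirectional fits versus DMSO baseline.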

[14] = target: Peroxisome proliferator-activated receptor gamma (Homo sapiens) (UniProt P37231); assay: ATG_PPARg_TRANS: Attagene TRANS-FACTORIAL HepG2 Assay for human Peroxisome Proliferator-activated Receptor-gamma (PPARg) (AID 2283007; active means hit-call score of the fitted dose curve at least 0.9, where 1 is the maximum)
How it was run: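 HepG2 cells are transiently transfected with GAL4-UAS reporter units driven by chimeric NR-Gal4 fusions and dosed for 24 h. Reporter mRNA is quantified by RT-PCR, 6-FAM labelling, HpaI digestion and capillary electrophoresis. Induction is scored against DMSO.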

[15] = target: Nuclear receptor subfamily 1 group I member 2 (Homo sapiens) (UniProt O75469); assay: ATG_PXR_TRANS: Attagene TRANS-FACTORIAL HepG2 Assay for human Pregnane X Receptor (PXR) (AID 2283008; active means hit-call score of the fitted dose curve at least 0.9, where 1 is the maximum)
How it was run: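 HepG2 cells transiently transfected with multiple reporter units, here a PXR-GAL4 chimera driving a GAL4-UAS reporter; 24 h compound exposure. Reporter mRNA measured by RT-PCR, FAM labelling and capillary electrophoresis; gain of signal fitted against DMSO baseline.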

[16] = target: human RAR-related Orphan Receptor beta (RORb), RORB (gene 6096) (UniProt Q92753); assay: ATG_RORb_TRANS: Attagene TRANS-FACTORIAL HepG2 Assay for human RAR-related Orphan Receptor beta (RORb) (AID 2283010; active means hit-call score of the fitted dose curve at least 0.9, where 1 is the maximum)
How it was run: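 HepG2 cells transiently transfected with GAL4-UAS reporter units expressing chimeric NR-Gal4 protein; reporter mRNA measured 24 h after dosing by RT-PCR, 6-FAM labelling and capillary electrophoresis. Gain-of-signal fitted relative to DMSO baseline.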

[17] = target: human RAR-related Orphan Receptor gamma (RORg), RORC (gene 6097) (UniProt P51449); assay: ATG_RORg_TRANS: Attagene TRANS-FACTORIAL HepG2 Assay for human RAR-related Orphan Receptor gamma (RORg) (AID 2283011; active means hit-call score of the fitted dose curve at least 0.9, where 1 is the maximum)
How it was run: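 Activity is scored as increase in GAL4-UAS reporter mRNA over DMSO, detected by fluorescent RT-PCR and capillary electrophoresis in HepG2 cells transiently expressing a RORg-Gal4 chimera, 24 h after dosing.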

[18] = BSK_3C_VCAM1: BioMAP Diversity Plus: 3C Assay for Vascular cell adhesion molecule 1 (VCAM1) Biomarker Activity (AID 2282999); details: BioMAP 3C HUVEC, VCAM1 ELISA, cytokine-stimulated; actives raise or lower the signal
How it was run: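 Endothelial cells from human umbilical vein are treated with test chemical. At 24 h, VCAM-1 is measured by ELISA, and responses in either direction are fitted relative to DMSO.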

[19] = target: Retinoic acid receptor alpha (Homo sapiens) (UniProt P10276); assay: ATG_RARa_TRANS: Attagene TRANS-FACTORIAL HepG2 Assay for human Retinoic Acid Receptor alpha (RARa) (AID 2283005; active means hit-call score of the fitted dose curve at least 0.9, where 1 is the maximum)
How it was run: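 Reporter transcripts, measured by RT-PCR with fluorescent labeling and capillary electrophoresis after 24 h dosing, reflect activity of an exogenous human RARa–GAL4 fusion in transiently transfected HepG2. Fitted for increase relative to DMSO.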

Measured: AC50

Sequence of Peroxisome proliferator-activated receptor gamma (Homo sapiens) (P37231 whole entry, looked up, the tested form may be a part): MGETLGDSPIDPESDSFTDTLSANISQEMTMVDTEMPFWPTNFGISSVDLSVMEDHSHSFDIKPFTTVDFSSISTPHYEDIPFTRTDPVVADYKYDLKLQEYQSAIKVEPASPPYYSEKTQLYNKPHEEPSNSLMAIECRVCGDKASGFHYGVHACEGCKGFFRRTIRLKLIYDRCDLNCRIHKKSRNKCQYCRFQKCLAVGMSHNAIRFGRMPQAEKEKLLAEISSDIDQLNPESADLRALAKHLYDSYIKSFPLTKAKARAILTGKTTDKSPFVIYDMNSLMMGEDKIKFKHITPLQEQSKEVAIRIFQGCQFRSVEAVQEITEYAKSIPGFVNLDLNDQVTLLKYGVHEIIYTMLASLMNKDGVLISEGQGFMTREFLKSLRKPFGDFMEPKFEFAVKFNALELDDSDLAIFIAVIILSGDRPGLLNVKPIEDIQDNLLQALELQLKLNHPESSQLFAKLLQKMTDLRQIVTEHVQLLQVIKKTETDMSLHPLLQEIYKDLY
Sequence of human RAR-related Orphan Receptor beta (RORb), RORB (gene 6096) (Q92753 whole entry, looked up, the tested form may be a part): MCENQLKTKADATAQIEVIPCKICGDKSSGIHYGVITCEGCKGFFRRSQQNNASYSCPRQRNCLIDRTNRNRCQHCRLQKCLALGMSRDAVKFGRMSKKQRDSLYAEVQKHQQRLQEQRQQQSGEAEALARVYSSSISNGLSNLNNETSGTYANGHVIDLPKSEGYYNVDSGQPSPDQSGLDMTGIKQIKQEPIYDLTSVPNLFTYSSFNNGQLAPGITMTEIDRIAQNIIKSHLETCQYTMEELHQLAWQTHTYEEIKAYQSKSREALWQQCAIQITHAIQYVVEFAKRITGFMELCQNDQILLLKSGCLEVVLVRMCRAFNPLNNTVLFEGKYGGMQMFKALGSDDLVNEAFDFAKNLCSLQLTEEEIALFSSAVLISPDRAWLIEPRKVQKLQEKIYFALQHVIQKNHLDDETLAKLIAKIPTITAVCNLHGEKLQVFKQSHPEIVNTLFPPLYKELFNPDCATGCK
Sequence of Myc proto-oncogene protein (Homo sapiens) (P01106 whole entry, looked up, the tested form may be a part): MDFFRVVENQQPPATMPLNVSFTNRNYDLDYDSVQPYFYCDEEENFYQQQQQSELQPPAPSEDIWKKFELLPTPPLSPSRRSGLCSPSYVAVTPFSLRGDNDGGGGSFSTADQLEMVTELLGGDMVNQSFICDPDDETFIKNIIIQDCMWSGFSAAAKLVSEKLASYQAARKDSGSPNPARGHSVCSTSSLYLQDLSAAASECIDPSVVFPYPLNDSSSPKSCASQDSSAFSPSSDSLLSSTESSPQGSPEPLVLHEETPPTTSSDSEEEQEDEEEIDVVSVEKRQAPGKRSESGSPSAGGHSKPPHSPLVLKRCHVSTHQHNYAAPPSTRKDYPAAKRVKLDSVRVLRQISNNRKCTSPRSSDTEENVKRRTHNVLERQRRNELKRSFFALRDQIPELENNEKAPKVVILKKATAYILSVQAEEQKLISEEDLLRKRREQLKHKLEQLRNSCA
Sequence of human Retinoic Acid Receptor gamma (RARg), RARG (gene 5916) (P13631 whole entry, looked up, the tested form may be a part): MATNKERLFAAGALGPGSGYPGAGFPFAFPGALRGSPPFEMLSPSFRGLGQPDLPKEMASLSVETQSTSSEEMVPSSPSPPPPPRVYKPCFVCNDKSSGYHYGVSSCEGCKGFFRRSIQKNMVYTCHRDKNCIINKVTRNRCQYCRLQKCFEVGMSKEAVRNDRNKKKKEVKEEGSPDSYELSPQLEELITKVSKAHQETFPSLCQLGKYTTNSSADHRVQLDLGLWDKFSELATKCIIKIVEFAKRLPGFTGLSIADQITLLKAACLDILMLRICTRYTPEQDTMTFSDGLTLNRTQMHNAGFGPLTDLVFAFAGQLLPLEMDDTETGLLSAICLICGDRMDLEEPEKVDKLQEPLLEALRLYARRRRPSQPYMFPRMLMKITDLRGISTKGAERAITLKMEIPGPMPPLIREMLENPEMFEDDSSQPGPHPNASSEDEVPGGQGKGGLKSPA
Sequence of Cellular tumor antigen p53 (Homo sapiens) (P04637 whole entry, looked up): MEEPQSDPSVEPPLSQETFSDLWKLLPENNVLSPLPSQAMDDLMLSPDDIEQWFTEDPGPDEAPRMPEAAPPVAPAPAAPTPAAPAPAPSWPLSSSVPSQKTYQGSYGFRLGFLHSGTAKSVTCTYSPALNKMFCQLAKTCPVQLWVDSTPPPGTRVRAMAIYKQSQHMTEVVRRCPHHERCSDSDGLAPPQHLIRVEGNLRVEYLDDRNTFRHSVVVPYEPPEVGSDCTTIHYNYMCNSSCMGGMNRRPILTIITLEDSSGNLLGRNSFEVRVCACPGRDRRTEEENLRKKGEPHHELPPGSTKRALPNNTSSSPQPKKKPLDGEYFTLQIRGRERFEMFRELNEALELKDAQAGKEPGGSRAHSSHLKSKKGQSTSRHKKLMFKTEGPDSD
Sequence of human Peroxisome Proliferator-activated Receptor delta (PPARd), PPARD (gene 5467) (Q03181 whole entry, looked up, the tested form may be a part): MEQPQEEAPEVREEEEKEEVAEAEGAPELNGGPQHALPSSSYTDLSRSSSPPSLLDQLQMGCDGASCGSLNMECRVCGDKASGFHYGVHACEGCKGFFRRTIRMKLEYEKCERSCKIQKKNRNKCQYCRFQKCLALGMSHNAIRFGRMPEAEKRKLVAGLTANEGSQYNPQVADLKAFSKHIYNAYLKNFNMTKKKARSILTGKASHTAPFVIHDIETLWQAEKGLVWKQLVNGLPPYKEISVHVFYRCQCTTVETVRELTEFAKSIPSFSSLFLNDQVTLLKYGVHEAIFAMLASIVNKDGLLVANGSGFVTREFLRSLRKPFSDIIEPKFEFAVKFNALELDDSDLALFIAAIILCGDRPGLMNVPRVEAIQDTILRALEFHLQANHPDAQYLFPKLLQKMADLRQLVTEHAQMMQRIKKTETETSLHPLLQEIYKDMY
Sequence of human Peroxisome Proliferator-activated Receptor alpha (PPARa), PPARA (gene 5465) (Q07869 whole entry, looked up, the tested form may be a part): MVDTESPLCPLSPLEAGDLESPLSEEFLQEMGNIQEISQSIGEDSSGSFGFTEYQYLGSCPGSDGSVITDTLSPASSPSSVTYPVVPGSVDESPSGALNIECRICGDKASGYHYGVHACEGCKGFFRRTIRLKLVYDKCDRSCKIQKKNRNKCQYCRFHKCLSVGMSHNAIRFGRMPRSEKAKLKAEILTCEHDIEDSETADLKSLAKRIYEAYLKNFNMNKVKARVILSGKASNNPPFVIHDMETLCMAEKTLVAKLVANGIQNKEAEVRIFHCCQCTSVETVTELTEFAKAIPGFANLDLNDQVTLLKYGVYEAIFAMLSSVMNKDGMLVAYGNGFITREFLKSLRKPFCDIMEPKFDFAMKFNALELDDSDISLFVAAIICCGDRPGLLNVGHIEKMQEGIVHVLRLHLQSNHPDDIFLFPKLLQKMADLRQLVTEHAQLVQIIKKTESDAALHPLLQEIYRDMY
Sequence of Nuclear receptor subfamily 1 group I member 2 (Homo sapiens) (O75469 whole entry, looked up, the tested form may be a part): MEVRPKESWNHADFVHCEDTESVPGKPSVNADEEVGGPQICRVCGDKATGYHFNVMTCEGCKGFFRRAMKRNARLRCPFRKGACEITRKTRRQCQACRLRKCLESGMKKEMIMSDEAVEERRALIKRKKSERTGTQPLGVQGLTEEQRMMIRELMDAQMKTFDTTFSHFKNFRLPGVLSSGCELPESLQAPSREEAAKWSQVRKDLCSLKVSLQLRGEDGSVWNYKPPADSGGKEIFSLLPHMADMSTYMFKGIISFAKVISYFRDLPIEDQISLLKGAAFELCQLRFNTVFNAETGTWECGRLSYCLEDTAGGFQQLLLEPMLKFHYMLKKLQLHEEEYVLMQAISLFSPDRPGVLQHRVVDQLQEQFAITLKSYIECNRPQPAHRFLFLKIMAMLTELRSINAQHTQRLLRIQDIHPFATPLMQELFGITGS
Sequence of human RAR-related Orphan Receptor gamma (RORg), RORC (gene 6097) (P51449 whole entry, looked up, the tested form may be a part): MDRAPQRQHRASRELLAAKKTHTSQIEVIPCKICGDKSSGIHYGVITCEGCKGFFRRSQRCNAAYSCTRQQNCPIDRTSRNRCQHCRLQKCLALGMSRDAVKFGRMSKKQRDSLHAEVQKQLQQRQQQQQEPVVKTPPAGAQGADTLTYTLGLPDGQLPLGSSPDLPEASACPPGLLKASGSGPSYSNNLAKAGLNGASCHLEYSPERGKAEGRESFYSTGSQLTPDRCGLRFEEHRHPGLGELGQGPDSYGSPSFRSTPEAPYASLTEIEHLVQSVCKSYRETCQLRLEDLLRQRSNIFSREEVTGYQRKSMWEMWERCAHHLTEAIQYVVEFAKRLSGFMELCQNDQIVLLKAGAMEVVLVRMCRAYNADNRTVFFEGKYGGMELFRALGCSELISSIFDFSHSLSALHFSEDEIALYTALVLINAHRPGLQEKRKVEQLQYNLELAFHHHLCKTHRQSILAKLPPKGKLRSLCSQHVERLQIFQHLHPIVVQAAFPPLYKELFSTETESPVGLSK
Sequence of Retinoic acid receptor alpha (Homo sapiens) (P10276 whole entry, looked up, the tested form may be a part): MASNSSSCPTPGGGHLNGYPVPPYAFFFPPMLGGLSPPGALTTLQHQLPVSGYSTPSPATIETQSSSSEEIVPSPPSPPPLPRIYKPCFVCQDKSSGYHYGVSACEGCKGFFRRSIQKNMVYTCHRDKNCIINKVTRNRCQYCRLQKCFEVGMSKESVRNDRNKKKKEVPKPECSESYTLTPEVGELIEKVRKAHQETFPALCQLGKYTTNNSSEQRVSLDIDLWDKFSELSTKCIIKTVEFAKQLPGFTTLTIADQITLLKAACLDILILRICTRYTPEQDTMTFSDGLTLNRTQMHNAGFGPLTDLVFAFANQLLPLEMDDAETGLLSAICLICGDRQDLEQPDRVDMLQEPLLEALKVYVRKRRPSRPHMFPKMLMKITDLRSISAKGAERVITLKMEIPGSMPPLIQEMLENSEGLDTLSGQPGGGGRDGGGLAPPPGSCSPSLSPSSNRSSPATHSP

Clc1cccc(Cl)c1Cl
inactive: [1] | [2] | [3] | [4] | [5] | [6] | [7] | [8] | [9] | [10] | [11] | [12]

CC(C)[C@H](C(=O)OC(C#N)c1cccc(Oc2ccccc2)c1)c1ccc(OC(F)F)cc1 (stereo not given in full)
inactive: [1] | [2] | [3] | [4] | [13] | [14]

C=CC(F)(C(F)(F)F)C(F)(F)C(F)(F)F (stereo not given)
inactive: [1] | [2] | [3] | [4] | [13] | [14] | [12]

CNC(=O)O/N=C/C(C)(C)S(C)(=O)=O
inactive: [1] | [2] | [3] | [13] | [8]

O=NN1CCCCCC1
inactive: [1] | [2] | [3] | [4] | [13] | [14]

CCCCS(=O)(=O)Cl
inactive: [1] | [2] | [3] | [4] | [13] | [9] | [15] | [16] | [17]

Clc1ccc(C(Cl)(Cl)Cl)cn1
inactive: [1] | [2] | [3] | [4] | [13] | [14] | [15] | [17]

Oc1c(Br)cc(Br)cc1Br
active: [3] 26.9 µM | [4] 57.1 µM | [6] 30.1 µM | [8] 13.3 µM | [11] 27.4 µM | [14] 11.9 µM | [15] 7.95 µM
inactive: [1] | [2] | [5] | [7] | [9] | [10] | [12] | [16]

Oc1cc(Cl)c(Cl)cc1Cl
inactive: [2] | [3] | [8] | [15]
active: [1] 152 µM | [4] 66.2 µM | [5] 20 µM | [6] 14.7 µM | [7] 27.6 µM | [14] 55.9 µM

OCCN(CCO)CCO
inactive: [1] | [2] | [3] | [4] | [5] | [6] | [18] | [7] | [8] | [10] | [11] | [16]

CCOC(=O)CC(=O)CCl
inactive: [1] | [5] | [8] | [10] | [15]
active: [2] 56.8 µM | [3] 181 µM | [13] 148 µM | [6] 0.0141 µM | [7] 20 µM | [11] 20 µM | [14] 22 µM

N#CCC#N
inactive: [1] | [2] | [3] | [13] | [8] | [9] | [19] | [14]
